Over roughly 2,300 sequences, “median log2 fold change of GCK-ALFA target abundance (FLAG IP / Myc IP barcode read proportion)” has its median near 0.095; the lowest 2% begin near -0.47. The sample as a whole holds a higher share of the lowest values than the screen did.
B1: LC3A_23_609 (protein)
chain: MYLIDFEVDLIGEPEEIEKIEKELLEALEEFLEENKDKIVDYEIEVEREELEDGRTYLSIRLKILIDGTREEAEALANEITTIASEIAPDAVISVEVEEV
B2: LC3A_147_509 (protein)
chain: YIVEIDIDLLVKNKVEEVKEKFKEIVEELKKKGYEVELEIEEEKIDENTYYVKVKITIKAETKEEAEEAANLTLDLLDKLEEELKEDILGSLISVEITEA
B3: LC3A_free_39_2183 (protein)
chain: SSEETKKLKEELLKLAEEEGEETKELAEKLIELIGEELERIKRLLELMKKLKEAGVDLKEALKEALELAEELKKKGKSKEEIAEAVLELMQDKYNLIPID
B4: LC3A_free_26_2149 (protein)
chain: DEFIDIVELDKAIDLLEELLKLLEENELASEEEKKLAKEALEEAKKETLESLKKALKLVEELLKLLKKNEKLPEETKKKLIKLAEEAIKHIKENIKIMES
B5: LC3A_3_1540 (protein)
chain: MDAAVAAALARLRAAGASAATLAAFEAAVAALRERGYDAALETLIAETDRLLGLSDALLLAFFEEVLELVETEDIDEEELIARIREIARTTLSEAEIEEL
B6: LC3A_28_1107 (protein)
chain: SSVDEENAKALAEAEKAAAAGEPAVITITVKSTDTQEDIDKKIETMEKIAEILKDVKDAAIIIDLDGEIPQEYLDKLADKGEEIEKKYPNITVIIALDEE
B7: LC3A_3_1662 (protein)
chain: AEELIEETLAWLREQGRSEETLEAAREAMTALKEKGYYEALETFAELLRELADLSDELLLELAEEVLELVETSDLDEESMTEEIREIARTIRSEAEIEEL
B8: LC3A_132_246 (protein)
chain: SEEEYKKALAELKEIIDKIVELLKEGKDPLPAIVELEEKAREIAEKLSLEETEKLVEETIEYAEKRFEEELDPNDEEARRTLDIIEMLLEGVLIEKELRS
B9: LC3A_132_248 (protein)
chain: SEEELKEALEELKEILEKIVEALKNGEDPLPLIVELEEKALEIAEKLSLEETEELIDEAKEYAEELFEEELDPNDEEARRTLDIIEMLLDGVLIEKELKS
B10: LC3A_132_247 (protein)
chain: SEEELEKALEELKEILEKIVELLKAGKDPLPQIVKLEELAREIAKKLSLEETEKLVDEAIEYAEELFEKELDPNDEEARRTLDIIEMSLEGVLIEKELES
B11: LC3A_28_830 (protein)
chain: SKIEERIAKFKAEAEAAKASQEPATLTITVTSEDTVEEAKKIAEAMKEEAEKLKDVPDIGIVIDTDGKIDPEVLKILTDTADEIEEKYPNVTVIIALPEE
B12: LC3A_23_622 (protein)
chain: MYKVTVEADTIATPEEAEKYIKLVKEKVEEIKEKYKDKIEEVKLEIEREELPDGTVYLHITVTIIVKDDEELAQKLKNELVDFFDKNIPNGVISYEIEKL
B13: LC3A_free_46_2410 (protein)
chain: YVAEIDVDALAETKEKAEEFAKKIEEAAKEIAKEYGIEVEIEVKISKDEDGTYFVEIEITLEAETKETLEKAVNELIDKIEEIAEELGVSIIISYEISEA
B14: LC3A_28_1055 (protein)
chain: SAVEEQIKKALEEAKELAAKGEEALIEIEIEEDDTEEDVEKKLKTIEEIAEINKDLPSTSIIVNVNNKNKEEVTKKFADLGDELEKKYPNVTVIIALSEE
B15: LC3A_28_1327 (protein)
chain: SELEEQLEKQRKEALELAEKGEDVLIEVTITPETTLEEAEELMEKLRELVKEVAPKVKVSIVVDVEGGVSQEVIDAIAEKADEIEKEYPNATVIIALDED
B16: LC3A_free_39_2199 (protein)
chain: SEEEEEEAEEEILELAEEEGEEALEAAEELLEELEGNLELVEAVLEQVKRAKEEGADVLELLKRLLELVRKLQEEGKSEEEIIEAIEEEADVIINLIPID
B17: LC3A_28_1010 (protein)
chain: MSVVEETKKEAEKALEEAKKGNDAYLEIKITKDTTLEEVKEIGKIIEETAKKISEIENVKLYIVVDDDSNEEKHNIILDKLDEIEKKYPNVSSIVAYTDE
B18: LC3A_3_1354 (protein)
chain: SEELIEEQIERLREAGFSEEVLEAARAAFEGLAAQGHEEGIELLTEALLKHKDAPEEKKLRVLNNLLAEVQANPNLTQEEVEELVKLADLDLAIEELDEE
B19: LC3A_132_313 (protein)
chain: SEKKYEEIKKKLEELLKEAEKNINDKEKVEELLKEIRKLLEEAEKELSPEQVKELYDFVADRLYKLSLKADEAGKEDVSLLLDAAAIEAASKALKAEKKI
B20: LC3A_28_1162 (protein)
chain: SAIEESIKAAFEELEKAIKEGKNGVITLKVPGDATEEDIERLIKALEEIAKKAEEHGINGILIDVDGGVKQEHIDRLAKAAEEIEKKYPKVTIIIALSDE
B21: LC3A_free_46_2347 (protein)
chain: YKAEIDIDLLAEDEETLKKAVEEIVEAAKKIAKKYNLKVNIEVEIEKLEDGSYYARIKITLEGETKEDVEAAVNELIDEIDKIAKKYNVAAIISYEIIKT
B22: LC3A_free_46_2352 (protein)
chain: VEAKIEIDLLADDKEKLEKAVEEIIKKIKEIAKKYGLEVEINYEISKLEDGSYYAKIEITLKGEDLEDVKKAVNELINEIEEIAEKYGVSAVISYEIEDV
B23: LC3A_free_0_2121 (protein)
chain: KKTVVELVVILDEKTSEEKAKEAYEELKEKAEELAEENGWEVEVKLDKVDGRHIITVTLTSDEPDIDKGLELERKLSEIAEEIAKKLGLDATIYSSVYLE
B24: LC3A_free_8_2531 (protein)
chain: NVQEMVDLALKELDKLEKIAVEKAKELGLSRTDILELELVIGSAKIDIIEASDKSVEEIYKLFKEELKEILEEAKKYGEELYKEVEKKAKEALKKMEEAK
B25: LC3A_28_1140 (protein)
chain: SALVEAAKAQIEADAEADKDEPEVLLRVTITSEMTVEQAREIMDHVEEVVEKLKDKEKIYIVVDATEPISQEVLDEIVERLEEIEKKYPNVSSIIALPED
B26: LC3A_28_1037 (protein)
chain: DELRRRAEEAVKEAEEQAKKGEEAVVTIKVGKLPTEEAKRIVREALERLIKISKKYGNVKISVVIDVDGDQELVDAIIDVAEEAEKKNPNLTVIIALSEE
B27: LC3A_23_605 (protein)
chain: MYKVEVIVDFIDKPEEAEKKVEELLKKVEELLKKHKDIVKDYEIKVTREALPDGTTYVEVEITIIIDGTKEEAEEIRNELESIASETLPNGVISSEVEEL
B28: LC3A_59_2035 (protein)
chain: SAEAEAAAARVRERGPSVDVVAEVFREVLEKNGLDPELARDLVAALVAVLVEAGLITAEEGAAIRAEADAAIDRLTDVDELVSELRVIILDALLKKNELE
B29: LC3A_141_361 (protein)
chain: ATKKETFTLTAKTEEEAIEVAEKIKEKIREFMEKTGAKEVKVTVTITAYNKKTGEVKTETIVETVTPENLDLFEEGLLIELLSYFEKGADEVKVTVTIES

Target: MAP1LC3A, Q9H492
Experiment: median log2 fold change of GCK-ALFA target abundance (FLAG IP / Myc IP barcode read proportion) (log2 ratio); each designed protein is fused to an ALFA-tag nanobody in HEK293 cells to bring the named protein to FLAG-tagged glucokinase (GCK); Myc marks an untargeted standard; higher = target protein stabilised (more abundant)
Conditions: target protein: 3xFLAG-MCP-GCK-ALFA reporter; HEK293 landing pad (RPLP)
Protocol: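 LABEL-seq trans screen in HEK293 landing-pad cells. Each de novo designed 100-aa effector handle, binding the indicated effector (E3 ligase, DUB or autophagy protein), is fused to a constant NbALFA target handle and induced with 2 ug/mL doxycycline. A FLAG-MCP-GCK-ALFA target and a Myc-MCP standard reporter were transfected, and after 48 h circRNA barcodes were recovered by anti-FLAG and anti-Myc IP and sequenced. The value is the median across barcodes (at least 3 per design) of log2(FLAG/Myc read-proportion ratio), with the two transfection replicates pooled. Negative values mean degradation and positive values mean stabilisation of the target.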

Binder	median log2 fold change
B1	-0.664
B2	-0.0549
B3	0.066
B4	-0.0408
B5	0.222
B6	0.154
B7	-0.0559
B8	-0.415
B9	-0.698
B10	-0.371
B11	0.132
B12	-0.561
B13	0.0318
B14	0.0494
B15	-0.563
B16	0.103
B17	-0.515
B18	0.184
B19	-0.171
B20	-0.0306
B21	-0.556
B22	0.204
B23	0.00278
B24	-0.0124
B25	-0.0164
B26	-0.36
B27	-0.868
B28	0.256
B29	-0.0634

Source: the supplement of paper PMC12632987
